According to PubChem BioAssay:
For some assays here: Results with a measured potency or affinity are listed apart. Calls of active or inactive are those of the source. Unless noted, no rule for the calls is given here.

What was measured:
[1] = antimalarial activity against Dd2 strain (AID 2302;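 active = growth inhibition above 50% at the single 2 µM test dose, taken to imply half-maximal potency below 2 µM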;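 also: 0% = DMSO untreated growth and 100% = chloroquine plus artemisinin killed control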); settings: P. falciparum Dd2 in RBCs, LDH growth readout, 72 h; at 2 µM; active compounds read high
[2] = human hepatoma cell viability loss – ATP luminescence, cytotoxicity control for P. falciparum antimalarial project, primary screen (AID 2303;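 active = inhibition above 50%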;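 also: 0% = DMSO wells and 100% = digitonin-killed cells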); settings: HepG2 viability, 24-48 h, at 10 µM, active compounds read high
[3] = biological target: L-lactate dehydrogenase (Plasmodium falciparum (isolate CDC / Honduras)) (UniProt Q27743); assay: PfLDH activity inhibition – cell lysate, 3D7 strain, counter-screen for P. falciparum growth inhibition project (AID 2304);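 also: 0% = vehicle and 100% = reference inhibitor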; settings: P. falciparum 3D7 crude extract, LDH APAD/NBT absorbance; at 2 µM; active compounds read high
[4] = inhibition of 3D7 malaria parasite growth – strain 3D7 (AID 2306);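 also: 0% = DMSO wells and 100% = chloroquine plus artemisinin control wells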; settings: P. falciparum 3D7 erythrocytic growth, LDH absorbance, 72 h; at 2 µM; active compounds read high
[5] = biological target: Calcium-dependent protein kinase 1 (Plasmodium falciparum (isolate 3D7)) (UniProt P62344); assay: PfCDPK1 kinase inhibitors, biochemical, TCAMS library (AID 1159585; cut-off not given, nearly all actives have IC50 up to about 0.98 µM;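 also: inhibitors leave more ATP so luminescence rises with inhibition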); settings: recombinant PfCDPK1, Kinase-Glo ATP depletion luminescence
[6] = biological target: Plasmodium falciparum protein kinase 6 (PK6, PF3D7_1337100) (UniProt Q8IDW1); assay: PfPK6 kinase inhibitors, biochemical, TCAMS library (AID 1159586); settings: recombinant PfPK6, Kinase-Glo ATP depletion luminescence
[7] = biological target: Protein kinase 7 (PK7), Plasmodium falciparum 3D7 (PF3D7_0213400) (UniProt Q7YTF7); assay: inhibition of Plasmodium PK7 catalytic activity – biochemical, TCAMS antimalarial set, Kinase-Glo luminescence (AID 1159587); settings: recombinant PfPK7, Kinase-Glo ATP depletion luminescence
[8] = biological target: Calcium-dependent protein kinase 4 (Plasmodium falciparum (isolate 3D7)) (UniProt Q8IBS5); assay: PfCDPK4 kinase inhibitors, biochemical, TCAMS library (AID 1159588; cut-off not given, nearly all actives have IC50 up to about 0.91 µM); settings: recombinant PfCDPK4, Kinase-Glo ATP depletion luminescence
Sequence of Calcium-dependent protein kinase 4 (Plasmodium falciparum (isolate 3D7)) (Q8IBS5 whole entry, looked up): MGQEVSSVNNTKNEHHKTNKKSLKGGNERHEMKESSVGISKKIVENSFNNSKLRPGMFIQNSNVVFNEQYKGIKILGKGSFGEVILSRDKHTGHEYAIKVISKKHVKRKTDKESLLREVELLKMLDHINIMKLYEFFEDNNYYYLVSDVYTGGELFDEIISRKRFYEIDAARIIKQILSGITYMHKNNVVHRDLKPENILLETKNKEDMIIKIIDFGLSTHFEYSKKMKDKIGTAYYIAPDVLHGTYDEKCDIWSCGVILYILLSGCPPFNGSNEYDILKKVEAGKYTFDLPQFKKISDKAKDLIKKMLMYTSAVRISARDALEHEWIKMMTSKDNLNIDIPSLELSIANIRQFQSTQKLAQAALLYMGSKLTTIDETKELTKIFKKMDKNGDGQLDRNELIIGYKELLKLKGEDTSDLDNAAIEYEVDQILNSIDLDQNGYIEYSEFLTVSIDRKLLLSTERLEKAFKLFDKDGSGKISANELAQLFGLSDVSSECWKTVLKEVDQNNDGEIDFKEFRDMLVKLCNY

Sequence of L-lactate dehydrogenase (Plasmodium falciparum (isolate CDC / Honduras)) (Q27743 whole entry, looked up): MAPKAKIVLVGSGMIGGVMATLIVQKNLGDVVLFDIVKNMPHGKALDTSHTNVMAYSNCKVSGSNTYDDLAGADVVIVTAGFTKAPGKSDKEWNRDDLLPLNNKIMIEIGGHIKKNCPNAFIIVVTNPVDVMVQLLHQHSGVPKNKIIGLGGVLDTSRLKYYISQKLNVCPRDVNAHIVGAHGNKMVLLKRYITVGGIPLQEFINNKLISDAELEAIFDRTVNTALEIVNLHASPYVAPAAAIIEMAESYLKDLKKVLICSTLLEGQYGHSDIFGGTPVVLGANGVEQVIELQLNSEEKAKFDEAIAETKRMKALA
Sequence of Protein kinase 7 (PK7), Plasmodium falciparum 3D7 (PF3D7_0213400) (Q7YTF7 1-343): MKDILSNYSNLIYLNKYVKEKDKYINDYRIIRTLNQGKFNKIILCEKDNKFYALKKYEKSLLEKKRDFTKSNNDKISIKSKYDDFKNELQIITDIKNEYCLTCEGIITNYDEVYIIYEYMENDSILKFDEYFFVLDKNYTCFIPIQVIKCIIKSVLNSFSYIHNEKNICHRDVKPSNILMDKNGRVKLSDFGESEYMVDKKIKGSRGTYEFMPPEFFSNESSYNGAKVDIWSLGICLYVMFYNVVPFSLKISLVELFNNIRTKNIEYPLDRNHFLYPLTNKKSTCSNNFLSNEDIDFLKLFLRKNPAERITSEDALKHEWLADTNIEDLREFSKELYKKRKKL
Sequence of Plasmodium falciparum protein kinase 6 (PK6, PF3D7_1337100) (Q8IDW1 1-305): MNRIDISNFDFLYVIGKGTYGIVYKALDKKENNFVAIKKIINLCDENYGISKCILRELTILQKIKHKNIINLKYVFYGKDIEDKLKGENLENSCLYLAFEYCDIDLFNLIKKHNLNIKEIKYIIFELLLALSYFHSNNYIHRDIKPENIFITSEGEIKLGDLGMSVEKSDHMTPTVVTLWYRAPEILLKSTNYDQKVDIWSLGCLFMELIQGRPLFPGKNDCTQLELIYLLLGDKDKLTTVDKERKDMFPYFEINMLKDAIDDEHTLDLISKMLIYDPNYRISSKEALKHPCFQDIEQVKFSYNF
Sequence of Calcium-dependent protein kinase 1 (Plasmodium falciparum (isolate 3D7)) (P62344 whole entry, looked up): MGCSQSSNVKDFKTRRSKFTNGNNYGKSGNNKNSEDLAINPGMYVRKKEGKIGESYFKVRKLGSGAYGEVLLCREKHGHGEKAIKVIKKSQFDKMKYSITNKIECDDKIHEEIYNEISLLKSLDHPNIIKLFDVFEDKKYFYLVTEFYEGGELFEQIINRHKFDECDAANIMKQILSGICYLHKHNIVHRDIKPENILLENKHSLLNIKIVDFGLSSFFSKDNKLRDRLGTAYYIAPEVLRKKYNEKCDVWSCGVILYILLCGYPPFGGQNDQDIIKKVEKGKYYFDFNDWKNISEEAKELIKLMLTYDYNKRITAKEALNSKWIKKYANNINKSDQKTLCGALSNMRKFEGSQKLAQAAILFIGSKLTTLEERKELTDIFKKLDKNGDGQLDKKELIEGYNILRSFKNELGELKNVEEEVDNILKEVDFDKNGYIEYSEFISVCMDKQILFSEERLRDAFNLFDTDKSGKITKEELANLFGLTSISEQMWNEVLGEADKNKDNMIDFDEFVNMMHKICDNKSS

CC(C)c1sc(N2CCN(C)CC2)nc1C(=O)NCCc1ccc(Cl)c(Cl)c1
inactive: inhibition [2] 10% | inhibition [3] -2% | outcome [5] | outcome [6] | outcome [7] | outcome [8]
active: growth inhibition [1] 79% | growth inhibition [4] 98%

Clc1ccc2c(N3CCN(CCN4CCN(c5ccnc6cc(Cl)ccc56)CC4)CC3)ccnc2c1
inactive: inhibition [2] 10% | inhibition [3] 1% | outcome [5] | outcome [6] | outcome [7] | outcome [8]
active: growth inhibition [1] 100% | growth inhibition [4] 99%

C=CCc1cc(C)ccc1OCCCON1C(N)=NC(N)=NC1(C)C
inactive: inhibition [3] -6% | outcome [5] | outcome [6] | outcome [7] | outcome [8]
active: growth inhibition [1] 96% | inhibition [2] 64% | growth inhibition [4] 96%

O=C(Nc1cccnc1)c1cc(-c2cccnc2)nc2ccc(Cl)cc12
active: growth inhibition [1] 50% | growth inhibition [4] 97%
inactive: inhibition [2] 45% | inhibition [3] -6% | outcome [5] | outcome [6] | outcome [7] | outcome [8]

O=S(=O)(NCCN1CCCC1)c1cccc(-c2ccc(CNCc3ccccc3)cc2)c1
inactive: growth inhibition [1] 41% | inhibition [3] -8% | outcome [5] | outcome [6] | outcome [7] | outcome [8]
active: inhibition [2] 54% | growth inhibition [4] 95%

CCc1c[nH]c2c(N3CCCC3=O)cc(C(=O)N[C@@H](Cc3ccccc3)[C@H](O)CNC3CCCCC3)cc12
active: growth inhibition [1] 98% | growth inhibition [4] 100%
inactive: inhibition [2] 12% | inhibition [3] -1% | outcome [5] | outcome [6] | outcome [7] | outcome [8]

CC(C)C[C@H](NC(=O)c1cc2cc(OCCN3CCNCC3)ccc2o1)C(=O)NC1CC[C@@H](C)N(C(=O)Nc2ccc(Cl)cc2)CC1=O (stereo not given in full)
inactive: inhibition [2] -3% | inhibition [3] 6% | outcome [5] | outcome [6] | outcome [7] | outcome [8]
active: growth inhibition [1] 92% | growth inhibition [4] 90%

CCCN(CC)CCOC(=O)c1ccccc1
active: growth inhibition [4] 99%
inactive: growth inhibition [1] 1% | inhibition [2] 2% | inhibition [3] -4% | outcome [5] | outcome [6] | outcome [7] | outcome [8]

N#Cc1cccc(NC(=O)NC2CCN(CCCCCNC(=O)[C@@H]3C[C@H]3c3ccc(Cl)c(Cl)c3)CC2)c1
active: growth inhibition [4] 102%
inactive: growth inhibition [1] -2% | inhibition [2] 36% | inhibition [3] 3% | outcome [5] | outcome [6] | outcome [7] | outcome [8]

Cc1cccc2[nH]c(-c3cccc(-c4ccc(C(=O)NCc5nccn5C)cc4)c3)nc12
inactive: growth inhibition [1] 9% | inhibition [2] 18% | inhibition [3] 1% | outcome [5] | outcome [6] | outcome [7] | outcome [8]
active: growth inhibition [4] 100%

COc1ccc2c(c1)nc(CN=C(N)N)n2Cc1ccc(Cl)cc1
active: growth inhibition [1] 99% | growth inhibition [4] 102%
inactive: inhibition [2] 12% | inhibition [3] 4% | outcome [5] | outcome [6] | outcome [7] | outcome [8]

COc1ccc2nccc([C@@H](O)CN3CCC(NC(=O)c4ccc(-c5ccc(C#N)cc5)cc4)CC3)c2c1
active: growth inhibition [1] 91% | growth inhibition [4] 101%
inactive: inhibition [2] 42% | inhibition [3] 4% | outcome [5] | outcome [6] | outcome [7] | outcome [8]

CN(C)c1ccnc2ccc(NC(=O)Nc3ccnc4ccccc34)cc12
inactive: inhibition [2] 15% | inhibition [3] 3% | outcome [5] | outcome [6] | outcome [7] | outcome [8]
active: growth inhibition [1] 99% | growth inhibition [4] 100%

CN(C)CCOc1ccc2c(=O)cc(CCc3cccc(F)c3F)n(CC(=O)N(C)Cc3ccc(-c4ccc(C(F)(F)F)cc4)cc3)c2c1
active: growth inhibition [1] 60% | growth inhibition [4] 90%
inactive: inhibition [2] 33% | inhibition [3] 2% | outcome [5] | outcome [6] | outcome [7] | outcome [8]

Cc1cccc(CC2CC(=O)N(c3ccc([N+](=O)[O-])cc3)C2=O)c1 (stereo not given)
active: growth inhibition [4] 95%
inactive: growth inhibition [1] 1% | inhibition [2] 11% | inhibition [3] 2% | outcome [5] | outcome [6] | outcome [7] | outcome [8]

CN1CCC(C(=O)Nc2cccc(-c3ccc(-c4nc5ccc(C(F)(F)F)cc5[nH]4)cc3)c2)CC1
inactive: inhibition [2] 38% | inhibition [3] -4% | outcome [5] | outcome [6] | outcome [7] | outcome [8]
active: growth inhibition [1] 99% | growth inhibition [4] 100%

COCCCNC(=O)c1ccc(O)c(-c2cc(Cl)cc(Cl)c2)c1
active: growth inhibition [4] 94%
inactive: growth inhibition [1] 34% | inhibition [2] 22% | inhibition [3] -7% | outcome [5] | outcome [6] | outcome [7] | outcome [8]

CCN(CCCN1CCCCC1)c1cc(C)nc(Nc2ccc(Cl)c(C(F)(F)F)c2)n1
active: growth inhibition [1] 55% | growth inhibition [4] 96%
inactive: inhibition [2] 43% | inhibition [3] 2% | outcome [5] | outcome [6] | outcome [7] | outcome [8]

O=C(Nc1cccc(-c2ccc(-c3nc4ccc(C(F)(F)F)cc4[nH]3)cc2)c1)c1csnn1
active: growth inhibition [1] 93% | growth inhibition [4] 98%
inactive: inhibition [2] 23% | inhibition [3] 3% | outcome [5] | outcome [6] | outcome [7] | outcome [8]

CCc1ccc(C2CCN(CCCCNC(=O)c3ccc(-c4ccc(C(F)(F)F)cc4)cc3)CC2)c(OCCO)c1
active: growth inhibition [1] 69% | inhibition [2] 82% | growth inhibition [4] 101%
inactive: inhibition [3] -6% | outcome [5] | outcome [6] | outcome [7] | outcome [8]

CCCCNC[C@@H](O)[C@H](Cc1ccccc1)NC(=O)c1cc(NCC)cc(N2CCCCS2(=O)=O)c1
inactive: inhibition [2] 11% | inhibition [3] 2% | outcome [5] | outcome [6] | outcome [7] | outcome [8]
active: growth inhibition [1] 98% | growth inhibition [4] 99%

Cc1cc(C)cc(OCC(O)CN(Cc2cc(Cl)cc(Cl)c2)C(=O)Nc2ccc([N+](=O)[O-])cc2)c1 (stereo not given)
active: growth inhibition [4] 95%
inactive: growth inhibition [1] 38% | inhibition [2] -3% | inhibition [3] 4% | outcome [5] | outcome [6] | outcome [7] | outcome [8]

COc1ccc2c(NN=C(C)c3ccccn3)cc(C)nc2c1
active: growth inhibition [1] 51% | growth inhibition [4] 102%
inactive: inhibition [2] 33% | inhibition [3] -5% | outcome [5] | outcome [6] | outcome [7] | outcome [8]

CC(C)CCNCc1ccc(OCc2cccc(C(=O)Nc3ccccc3)c2)c(I)c1
inactive: inhibition [2] 25% | inhibition [3] 0% | outcome [5] | outcome [6] | outcome [7] | outcome [8]
active: growth inhibition [1] 59% | growth inhibition [4] 100%

COc1cc(Nc2nccc(N3CCC(NC(=O)Nc4ccc5c(c4)OCO5)C3)n2)cc(OC)c1OC (stereo not given)
active: growth inhibition [1] 74% | growth inhibition [4] 96%
inactive: inhibition [2] 9% | inhibition [3] -1% | outcome [5] | outcome [6] | outcome [7] | outcome [8]

CCCCCCN1CCCN(Cc2ccc(C(=O)Nc3cccc(CC)c3)cc2)CC1
active: growth inhibition [1] 54% | growth inhibition [4] 85%
inactive: inhibition [2] 31% | inhibition [3] -3% | outcome [5] | outcome [6] | outcome [7] | outcome [8]

O=C(Nc1ccc(-c2cccc(-c3nc4ccc(C(F)(F)F)cc4[nH]3)c2)cc1)c1ccc(=O)[nH]n1
inactive: growth inhibition [1] 13% | inhibition [3] -4% | outcome [5] | outcome [6] | outcome [7] | outcome [8]
active: inhibition [2] 72% | growth inhibition [4] 87%

CN1CCCC(CN2CCN(Cc3ccc(-c4cccc(-c5nc6ccc(F)cc6[nH]5)c4)cc3)CC2)C1 (stereo not given)
active: growth inhibition [1] 99% | inhibition [2] 92% | growth inhibition [4] 100%
inactive: inhibition [3] -2% | outcome [5] | outcome [6] | outcome [7] | outcome [8]

CCCC1N=C(N)N=C(N)N1c1ccc(C)c(C)c1 (stereo not given)
inactive: growth inhibition [1] -2% | inhibition [2] 7% | inhibition [3] -3% | outcome [5] | outcome [6] | outcome [7] | outcome [8]
active: growth inhibition [4] 95%

COc1cccc(CNC(=O)c2cccc(-c3cccc(CN4CCC(N5CCCC5)CC4)c3)n2)c1
active: growth inhibition [1] 76% | growth inhibition [4] 100%
inactive: inhibition [2] 22% | inhibition [3] 1% | outcome [5] | outcome [6] | outcome [7] | outcome [8]

CN1CCC(NCc2cccc(-c3cnc(NCc4ccccc4)nc3)c2)CC1
active: growth inhibition [1] 67% | growth inhibition [4] 102%
inactive: inhibition [2] 12% | inhibition [3] 4% | outcome [5] | outcome [6] | outcome [7] | outcome [8]

O=C(Nc1ccc(OC2CCN(Cc3ccccc3)C2)c(Cl)c1)c1ccco1 (stereo not given)
active: growth inhibition [1] 94% | growth inhibition [4] 95%
inactive: inhibition [2] 13% | inhibition [3] 6% | outcome [5] | outcome [6] | outcome [7] | outcome [8]

Nc1c2c(nc3ccc(Oc4ccc(Br)cc4Br)cc13)CCCC2
active: growth inhibition [4] 99%
inactive: growth inhibition [1] 47% | inhibition [2] 33% | inhibition [3] 0% | outcome [5] | outcome [6] | outcome [7] | outcome [8]

O=C(NCCCCN1CCC(c2ccc3c(c2OCCCO)CCCC3)CC1)c1ccc(-c2ccc(C(F)(F)F)cc2)cc1
inactive: inhibition [3] 1% | outcome [5] | outcome [6] | outcome [7] | outcome [8]
active: growth inhibition [1] 53% | inhibition [2] 98% | growth inhibition [4] 83%

O=C(Nc1ccc(Cl)c(Cl)c1)C1CCC(=O)N1[C@@H](Cc1ccccc1)C(=O)NCCc1ccc(Cl)cc1 (stereo not given in full)
inactive: growth inhibition [1] -9% | inhibition [2] 3% | inhibition [3] 0% | outcome [5] | outcome [6] | outcome [7] | outcome [8]
active: growth inhibition [4] 95%

COc1nc2c(CCN3CC[C@H](NCc4cc(C#N)c5c(c4)OCCO5)[C@H](O)C3)ccnc2cc1F
active: growth inhibition [4] 95%
inactive: growth inhibition [1] 41% | inhibition [2] 18% | inhibition [3] -3% | outcome [5] | outcome [6] | outcome [7] | outcome [8]

CC(C)N1CCC(N(Cc2ccc(-c3ccc(C(F)(F)F)cc3)cc2)C(=O)Cn2c(SCc3cccc(F)c3F)nc(=O)c3ccccc32)CC1
active: growth inhibition [1] 75% | inhibition [2] 74% | growth inhibition [4] 91%
inactive: inhibition [3] -4% | outcome [5] | outcome [6] | outcome [7] | outcome [8]

CCC(=O)NC(c1ccco1)c1cc(Cl)c2cccnc2c1O (stereo not given)
active: growth inhibition [1] 74% | inhibition [2] 58% | growth inhibition [4] 89%
inactive: inhibition [3] -5% | outcome [5] | outcome [6] | outcome [7] | outcome [8]

O=C(Nc1cccc(-c2nn3ncccc3c2-c2ccnc(Nc3ccc(N4CCOCC4)cc3)n2)c1)c1c(F)cccc1F
active: growth inhibition [1] 75% | inhibition [2] 75% | growth inhibition [4] 101%
inactive: inhibition [3] 7% | outcome [5] | outcome [6] | outcome [7] | outcome [8]

Cc1ccc2sc(N(CCCn3ccnc3)C(=O)c3ccco3)nc2c1C
inactive: inhibition [2] 9% | inhibition [3] -2% | outcome [5] | outcome [6] | outcome [7] | outcome [8]
active: growth inhibition [1] 98% | growth inhibition [4] 93%
